# Measured values published in PubChem BioAssay AID1878 (Sanford-Burnham Center for Chemical Genomics, 2009).
# About 200 (20%) of roughly 1,000 compounds were called active. No stated cut-off is given here; in the data, active means inhibition above about 55%; inactive means the rest. The list is a sample of the results. Potency and affinity values are given separately.
# Target: Dual specificity protein phosphatase 3 (Homo sapiens) (UniProt P51452)
# Test: VHR1 phosphatase inhibitors, biochemical (AID 1878)
# Settings: recombinant VHR phosphatase, fluorogenic substrate; at 13.3 µM; hits give high values
# Dual specificity protein phosphatase 3 (Homo sapiens), sequence (P51452 whole entry, looked up): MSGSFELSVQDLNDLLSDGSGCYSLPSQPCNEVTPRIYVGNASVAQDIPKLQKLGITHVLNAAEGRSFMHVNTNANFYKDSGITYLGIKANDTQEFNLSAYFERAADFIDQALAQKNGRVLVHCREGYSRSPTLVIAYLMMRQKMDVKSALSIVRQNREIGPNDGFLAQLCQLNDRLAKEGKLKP
row,SMILES,inhibition
1,O=C1CCCN1CCCNC(=S)Nc1ccc(F)c(Cl)c1,58.6% (active)
2,Cc1occc1C(=O)N1CCCC(CCC(=O)NCc2ccc(F)c(F)c2)C1 (stereo not given),-8.6% (inactive)
3,O=C1CSC(c2cccc([N+](=O)[O-])c2)N1Cc1ccccc1 (stereo not given),3.2% (inactive)
4,Cc1ccc(/C=C2/Sc3ccc(C(=O)NCc4ccccn4)cc3NC2=O)cc1,93.9% (active)
5,O=C(N/N=C/c1ccc([N+](=O)[O-])o1)c1cc2c(ccc3ccccc32)o1,98.8% (active)
6,Cc1ccc2cc(CN(CC3CCCO3)C(=O)c3cccs3)c(=O)[nH]c2c1 (stereo not given),-11.2% (inactive)
7,CCc1ccc(CN(C)C(=O)c2ccc3c(c2)OCCO3)cc1,11.2% (inactive)
8,COc1ccc(NC(=O)CSc2ccc3nnc(CCNC(=O)c4ccccc4)n3n2)cc1,-4.5% (inactive)
9,NC(=O)c1ccc(NC(=O)CS(=O)(=O)c2cn(CC(=O)N3CCCC3)c3ccccc23)cc1,-13.4% (inactive)
10,COC(=O)C1=CN(Cc2ccc(OC)cc2)C=C(C(=O)OC)C1c1ccc(O)c(OC)c1,8.4% (inactive)
11,C/C(=N\NC(=O)c1c(C)nc2ccccn12)c1ccccc1F,-12.4% (inactive)
12,CC1(c2ccc3ccccc3c2)NC(=O)NC1=O (stereo not given),-8.8% (inactive)
13,CCc1nnc(NC(=O)COc2ccc3c(c2)OCO3)s1,5.7% (inactive)
14,O=C(NC1CCCCC1)c1cc(-c2ccccc2Cl)on1,3.4% (inactive)
15,Cc1c(C)c2ccc(O[C@@H]3O[C@H](CO)[C@H](O)[C@H](O)[C@H]3O)c(C)c2oc1=O,-3.5% (inactive)
16,COC(=O)c1ccc(COc2ccc(C(C)(C)C)cc2)o1,29.7% (inactive)
17,Cc1ccc(C(=O)O)cc1-c1ccc(/C=C2\SC(=O)N(CC(=O)Nc3ccccc3)C2=O)o1,45.6% (inactive)
18,CC(C)(C)CN1CCN(Cc2c[nH]c3ccccc23)CC1CCO (stereo not given),-9.5% (inactive)
19,O=c1cc(-c2ccc([N+](=O)[O-])cc2)nc2cc(-c3ccc(Cl)cc3)[nH]n12,97.6% (active)
20,Clc1nccnc1N/N=C/c1ccc(Br)cc1,1.6% (inactive)

row,SMILES,inhibition
1,Cn1c(C(=O)N[C@@H](Cc2ccccc2)C(=O)O)cc2cc(Cl)ccc21,3.5% (inactive)
2,COCCCNC(=O)c1ccc(CS(=O)(=O)c2ccccc2OC)o1,-5.7% (inactive)
3,COc1ccc(OCC(=O)Nc2nc3c(s2)CCCC3)cc1,1.9% (inactive)
4,O=C(CCNS(=O)(=O)c1ccccc1)N1CCCCCC1,7.7% (inactive)
5,Cc1nc2cc(NC(=O)c3ccc(Cl)cc3)ccc2n1C,-9.5% (inactive)
6,COc1cc(CNc2ccc(N3CCOCC3)cc2)ccc1OCC(=O)NC(C)(C)C,2.1% (inactive)
7,Cc1ccccc1N1C(=O)C2ON(c3ccccc3)C(c3ccncc3)C2C1=O (stereo not given),-3.4% (inactive)
8,Cc1cc2nc3s/c(=C/c4ccc(-c5ccccc5C(=O)O)o4)c(=O)n3c2cc1C,74.7% (active)
9,CCC1CCCCN1CCCNS(=O)(=O)c1ccc2c(c1)oc(=O)n2C (stereo not given),-1.5% (inactive)
10,COc1ccc(-c2n[nH]c3c2CN(C(=O)c2ccc(OC)c(OC)c2)CC3)cc1,-2.9% (inactive)
11,CCc1cc2c(C)ccc(C)c2nc1SCC(=O)Nc1c[nH]c(=O)[nH]c1=O,27.1% (inactive)
12,CC1(C)CC(NS(=O)(=O)c2ccc(C(C)(C)C)cc2)CC(C)(C)N1,6.7% (inactive)
13,CC(c1ccccc1)N1CCn2c(nc3cc(NC(=O)NC4CCCCC4)ccc32)C1 (stereo not given),-21.4% (inactive)
14,Cc1cccc(NC(=O)COc2ccc(/C=C\c3[nH]c(=O)[nH]c(=O)c3[N+](=O)[O-])cc2)c1,98.7% (active)
15,Cc1ccc(-n2cccn2)c([C@@H]2C[C@H]3CN(C)C(=O)[C@]34CCCN24)c1,-6.3% (inactive)
16,C[C@]12CCC3=C4CCC(=O)C=C4CC[C@H]3C1CC[C@@H]2O (stereo not given in full),14.2% (inactive)
17,Oc1ccc(NCc2ccc(OCc3ccccc3)cc2)cc1,-5.6% (inactive)
18,Cc1cc(=O)oc2c3c(cc(OCC(=O)NCC(=O)N[C@H](C(=O)O)C(C)C)c12)OC(C)(C)CC3,9.6% (inactive)
19,Cc1ccccc1OCCCN1CCOCC1,2% (inactive)
20,CCOCCn1cnc2sc(C(=O)NCCCN3CCOCC3)c(C)c2c1=O,9.7% (inactive)

row,SMILES,inhibition
1,N#Cc1nc(-c2ccc(OCc3ccc(Cl)cc3)cc2)oc1N1CCC(C(N)=O)CC1,93.5% (active)
2,CC(Cc1ccccc1)N1C(=O)c2ccccc2C1=O (stereo not given),-2.4% (inactive)
3,CC(C)(C)c1ccc(O)c(N=Cc2c(O)ccc3ccccc23)c1,-0.4% (inactive)
4,COc1ccc(/C=N/NC(=O)c2[nH]c3ccc(C)cc3c2-c2ccccc2)c(C(=O)O)c1OC,6.7% (inactive)
5,c1cncc(-c2nc(-c3ccc4c(c3)OCCO4)cs2)c1,-10.9% (inactive)
6,NS(=O)(=O)c1ccc(NC(=S)NC2CCCCCC2)cc1,56.7% (active)
7,CCOc1ccccc1OCCN1CCCC1,-12.9% (inactive)
8,COCCN(C(=O)CCC(=O)Nc1nccs1)C(C(=O)NCCC(C)C)c1ccc(OC)cc1 (stereo not given),-22% (inactive)
9,COc1ccccc1N1CCN(C2CCCN(C(=O)CCc3cnccn3)C2)CC1 (stereo not given),-1.8% (inactive)
10,O=C(NCCN1CCCCC1)Nc1ccccc1F,18.4% (inactive)
11,CC1CCN(CCCNC(=O)C2CC(=O)N(CCc3ccccc3)C2)CC1 (stereo not given),-14.3% (inactive)
12,CSc1ncc(C(=O)Nc2ccccc2Cl)c(C)n1,-1.1% (inactive)
13,O=C(Nc1ccc(N2CCCCC2)cc1)c1ccc([N+](=O)[O-])o1,14.3% (inactive)
14,COc1ccc(Cl)cc1NCCC(O)c1ccc(F)cc1 (stereo not given),-9.5% (inactive)
15,Cc1ccc2nc(SCC(=O)NCc3ccc(F)cc3)[nH]c2c1,19.1% (inactive)
16,O=C(CSc1ccc([N+](=O)[O-])cn1)Nc1ccc2c(c1)OCO2,-8.7% (inactive)
17,CS(=O)(=O)/C(C#N)=C/c1cccn1S(=O)(=O)c1ccccc1,-10.1% (inactive)
18,CC(=O)N/C(=N\c1nc(C)cc(C)n1)Nc1ccc(Cl)cc1Cl,-6.7% (inactive)
19,COc1cc(OC)c(NC2=CC(=O)C(=O)c3ccccc32)cc1Cl,6.7% (inactive)
20,COc1cc(NC(=O)CN2C(=O)COc3ccc(S(=O)(=O)N4CCCCC4)cc32)cc(OC)c1,-1.8% (inactive)
